Compound activity: PubChem, Johns Hopkins Ion Channel Center
KCNQ2 pot: potentiators of rat KCNQ2 potassium channel; hit rate 0.54% among 310,000; AID 2239; CHO-K1 KCNQ2, FluxOR thallium flux fluorescence; hits give high values; O88943; B-score at 10 µM;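 active means fluorescence ratio B-score at least 3 SD of library B-scores, with initial fluorescence B-score within 3 of them, cut at about 5.3 in these data; same plate scores as AID 2156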;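 further: B-score of peak minus minimum over baseline fluorescence ratio after K+ and Tl+ stimulus; positive B-score means potentiation of KCNQ2 with more thallium influx and brighter signal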
KCNQ2 block: blocks the rat KCNQ2 potassium channel; O88943; CHO-K1 KCNQ2, FluxOR thallium flux, 20 min; hits give low values; B-score at 10 µM; hit rate 1.1% among 310,000; AID 2156;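 active means fluorescence ratio B-score at most minus 3 library SDs, with starting brightness B-score within 2 library SDs, cut at about -5.5 in these data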
Kir21 confirm: confirmation of mouse Kir2.1 potassium channel inhibitors; shares compounds with KCNQ2 pot; Kir2.1-expressing cells, FluxOR thallium flux fluorescence; hits give low values; Tl flux remaining, % of negative control (hits give low values), % at 10 µM; hit rate 41% among 2,300; AID 2032;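 active means Primary-screen hit whose thallium flux fell at least 3 control SD below untreated wells in both duplicates, with normal baseline fluorescence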;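 further: 0% = blank wells without stimulus and 100% = stimulated no-compound controls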
Target sequence (P35561 whole entry, looked up): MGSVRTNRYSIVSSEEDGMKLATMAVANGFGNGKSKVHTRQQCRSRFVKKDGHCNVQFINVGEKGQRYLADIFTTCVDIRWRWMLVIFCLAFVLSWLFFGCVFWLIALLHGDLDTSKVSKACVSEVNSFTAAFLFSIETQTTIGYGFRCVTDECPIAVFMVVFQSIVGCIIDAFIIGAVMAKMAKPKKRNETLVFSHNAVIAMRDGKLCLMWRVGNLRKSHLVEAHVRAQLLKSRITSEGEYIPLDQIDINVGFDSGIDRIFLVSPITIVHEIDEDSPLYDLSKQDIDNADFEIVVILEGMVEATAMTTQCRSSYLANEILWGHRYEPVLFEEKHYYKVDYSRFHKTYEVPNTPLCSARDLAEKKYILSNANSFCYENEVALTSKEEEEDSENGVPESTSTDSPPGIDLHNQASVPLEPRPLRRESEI
HEK293 ctr: counter-screen for Kir2.1 inhibitors: effect in parental HEK293 cells; shares compounds with KCNQ2 pot; FluxOR thallium flux fluorescence; 0% = unstimulated blank wells; FluxOR signal as % of negative control (100 = no effect), % at 10 µM; hit rate 19% among 2,300; AID 2105;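 active means dye signal at least 3 control SD above or below untreated wells in both duplicates, raw fluorescence within 3, either direction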;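 further: percent is based on the flux ratio of peak minus minimum fluorescence over baseline F0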
CHO-K1 Tl ctr: parental CHO-K1 activity in KCNQ2 potentiator counter-screen; activity increase over 3SD of controls, % at 10 µM; parental CHO-K1 cells, FluxOR thallium flux fluorescence; zero = vehicle mean+3SD, 100% = vehicle-minus-blank window; shares compounds with KCNQ2 pot; hit rate 43% among 1,200; AID 2282;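 active means signal rise of at least 3 SD above the untreated control mean, in both duplicate wells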;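 further: counter screen of KCNQ2 potentiator hits so any rise reflects channel-independent effects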
KCNQ1 sel pot: human KCNQ1 counter-target activity of KCNQ2 potentiators. activation over 3SD threshold, % at 10 µM. CHO KCNQ1 stable, FluxOR thallium flux fluorescence; beyond 3SD, as % of vehicle-control signal. hit rate 28% among 1,200. AID 2283. shares compounds with KCNQ2 pot;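 active means fluorescence ratio rise of at least 3 SD of vehicle wells above their mean, in both replicate wells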;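 further: 0% = vehicle mean plus 3 SD and 100% = vehicle minus unstimulated blank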
KCNQ2 pot confirm: rat KCNQ2 channel potentiator confirmation; hit rate 68% among 1,200; CHO-KCNQ2 cells, FluxOR thallium flux fluorescence; shares compounds with KCNQ2 pot; potentiation, less the hit threshold, % at 10 µM;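 active means fluorescence ratio rising 3 SD or more over the vehicle control mean in both replicates, plus primary screen hit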;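 further: peak minus minimum thallium fluorescence divided by baseline after K/Tl stimulus; 0% = vehicle mean plus 3 SD and 100% = vehicle minus unstimulated blank difference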
Kir2-1 sel: tests whether KCNQ2 potentiators also affect mouse Kir2.1. AID 2345. activity over 3SD threshold, % at 10 µM. hit rate 2% among 1,200. HEK293 Kir2.1, FluxOR thallium flux fluorescence. shares compounds with KCNQ2 pot;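 active means fluorescence ratio rise of at least 3 SD above the vehicle-control mean, seen in both replicates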;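 further: 0% = vehicle mean plus 3 SD and 100% = vehicle minus no-stimulus blank window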
KCNQ2 W236L pot: rat KCNQ2 W236L mutant potentiation by KCNQ2 potentiators | shares compounds with KCNQ2 pot | CHO KCNQ2-W236L, automated patch clamp current | hit rate 10% among 940 | current increase over 3SD of negative controls (%), hits give high values, % at 25 µM;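 active means current increase at least 3 SD of the untreated controls above them in both duplicate recordings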
The depositor's hits bear a star; i = inactive; . = no result given. A selection: hits, their analogues and other compounds. The true share with any hit is near 1.6%.

SMILES | KCNQ2 pot | KCNQ2 block | Kir21 confirm | HEK293 ctr | others
COc1ccc(NC(=O)N/C=C/c2ccco2)cc1 | 0.31 | i | . | .
O=C(CN1CCC(Cc2ccccc2)CC1)Nc1ccc2c(c1)OCCO2 | 5.47* | i | . | . | CHO-K1 Tl ctr=-6.4;KCNQ1 sel pot=-17.3;KCNQ2 pot confirm=0.3*;Kir2-1 sel=-55.4;KCNQ2 W236L pot=i
C/C=C/c1ccc(OCCOCCNCc2ccccc2)c(OC)c1 | 0.43 | i | 30.0%* | i
Cc1cccc(C)c1NC(=O)C1CC2CCC1C2 (stereo not given) | 6.19* | i | i | i | CHO-K1 Tl ctr=2.9*;KCNQ1 sel pot=33.7*;KCNQ2 pot confirm=-2.9;Kir2-1 sel=-32.5;KCNQ2 W236L pot=i
COc1cccc(/C=N/NC(=O)CNC(=O)COc2ccccc2)c1O | 1.23 | i | . | .
COC(=O)c1cc(=O)n(Cc2cccs2)c(=Nc2ccccc2)s1 | . | i | . | .
O=C(OCCN1CCN(C2=NS(=O)(=O)c3ccccc32)CC1)c1ccccc1F | 0.46 | i | . | .
Cc1ccc(NC(=O)CN(C)C(=O)C(C)OC(=O)c2ccccc2NCCO)cc1 (stereo not given) | . | i | . | .
Cc1ccccc1-n1c(C)nnc1SCC(=O)N(C)C1CCS(=O)(=O)C1 (stereo not given) | . | i | . | .
COc1ccc(C(=O)CN2Cc3ccccc3C2=N)cc1 | 0.08 | i | 24.0%* | i
CCC(NC(=S)NCc1ccc(F)cc1)c1ccccc1 (stereo not given) | 1.3 | i | 57.5%* | 62.5%*
O=C1CC(=O)N(CCc2ccccc2)C(=O)N1CCc1ccccc1 | 2.83 | i | . | .
CCn1c2c(c(=N)c3c1CCC3)CCCC2 | 0.8 | i | . | .
Fc1cccc(Cl)c1CSc1nnc(CNc2ccccc2)o1 | . | i | . | .
COC(=O)CCSc1nc(N2CCOCC2)c2c(c1C#N)CC(C)(C)OC2 | 1.84 | i | . | .
CCCCc1nc(SCC(=O)N2CCOCC2)c2c(=O)n(C)c(=O)n(C)c2n1 | 5.36* | i | i | i | CHO-K1 Tl ctr=-3.6;KCNQ1 sel pot=56.8*;KCNQ2 pot confirm=9.8*;Kir2-1 sel=-27.8;KCNQ2 W236L pot=i
CCC1(C)Cc2c(sc3nnn(CC(=O)Nc4ccccc4)c(=O)c23)CO1 (stereo not given) | 19* | i | i | i | CHO-K1 Tl ctr=-21.7;KCNQ1 sel pot=26.6*;KCNQ2 pot confirm=41.2*;Kir2-1 sel=-28.1;KCNQ2 W236L pot=i
CCc1ccc(NC(=O)COC(=O)CCc2nc3cc(S(=O)(=O)N(CC)CC)ccc3n2C)cc1 | 1.37 | i | . | .
COC(=O)NNC(=O)C(C)Oc1ccc(Cl)cc1Cl (stereo not given) | . | i | . | .
COC(=O)[C@H](Cc1ccccc1)NC(=O)c1cc(COc2c(F)cccc2F)on1 | 1.93 | i | . | .
CCn1c(=O)c([N+](=O)[O-])c(NCCN(C)C)c2ccccc21 | . | i | . | .
CCOC(=O)c1c(NC(=O)c2ccccc2N(C)S(=O)(=O)c2ccccc2)sc2c1CCCC2 | . | i | . | .
CC(C)(C)NC(=O)C(c1ccccc1)N(C(=O)CNC(=O)c1cccs1)c1cccnc1 (stereo not given) | 0.56 | i | . | .
COc1cc(/C=N/NC(=O)c2cccc([N+](=O)[O-])c2)cc(OC)c1O | 1.89 | i | . | .
OCC1(Cc2ccc(F)cc2F)CCCN(Cc2ccc(Cl)cc2)C1 (stereo not given) | . | i | 56.0%* | i
SMILES | KCNQ2 pot | KCNQ2 block | Kir21 confirm | HEK293 ctr | others
CC(/C=C1\SC(=S)N(NS(=O)(=O)c2ccccc2)C1=O)=C\c1ccccc1 | 12.2* | i | i | 259.5%* | CHO-K1 Tl ctr=0.8*;KCNQ1 sel pot=63.0*;KCNQ2 pot confirm=56.4*;Kir2-1 sel=-27.3;KCNQ2 W236L pot=i
Cc1nc(SCC(=O)N2CCOCC2)c2c(=O)n(C)c(=O)n(C)c2n1 | 1.09 | i | . | .
O=C(CSc1nnc(CNC(=O)c2cccs2)o1)Nc1ccccc1F | . | i | . | .
Cc1ccc(C(OCC(O)CNCc2ccc(F)cc2)c2ccccc2)cc1 (stereo not given) | . | i | 33.5%* | i
c1ccc(-c2ccc(OCCCNC3CCCC3)cc2)cc1 | . | i | 42.5%* | i
Cc1[nH]n(-c2ccccc2)c(=O)c1Sc1ccc(Cl)cc1 | 1.07 | i | . | .
Nc1[nH]c(=O)nc(Nc2ccccc2)c1N=O | . | i | . | .
CCS(=O)(=O)N1CCC(C(=O)NCc2cccc(OC)c2)CC1 | 0.09 | i | . | .
COC(=O)CSc1[nH]c2ccc(F)cc2c1[N+](=O)[O-] | 6.37* | i | i | i | CHO-K1 Tl ctr=-9.9;KCNQ1 sel pot=-26.8;KCNQ2 pot confirm=28.9*;Kir2-1 sel=-40.0;KCNQ2 W236L pot=38.1%*
COc1cc(C(=O)OCC(=O)NC(N)=O)cc(CN2C(=O)c3ccccc3C2=O)c1OC | . | i | . | .
Cc1cc(OC(C)C(=O)NCc2ccccn2)c2c(C)c(C)c(=O)oc2c1 (stereo not given) | 0.81 | i | . | .
Cc1ccc(C(=O)N2CCC(C(=O)Nc3cccc([N+](=O)[O-])c3)CC2)cc1 | . | i | . | .
O=C(CCc1cccc(Cl)c1)N1CCCC(Nc2ccccc2)C1 (stereo not given) | -7.05 | -7.05* | 69.5%* | i
Cc1cc(C)c2cccc(N)c2n1 | . | i | . | .
COCc1ccc(CN2CCCC(C(=O)Nc3ccccc3-c3ccc(OC)cc3)C2)o1 (stereo not given) | 0.15 | i | . | .
CC(NC(=O)/C(C#N)=C/c1ccc([N+](=O)[O-])o1)c1ccccc1 (stereo not given) | . | i | i | 64.0%*
CCNC(=S)Nc1ccccc1-c1ccccc1 | . | i | . | .
COc1ccc(C(=O)Nc2cc3c(cc2OC)CCCC3)cc1Br | . | i | . | .
CCSc1nc(C2CC2)cc(-c2cccs2)c1C#N | . | i | . | .
CC(C)C[C@H](N)c1nnc(S(=O)(=O)Cc2cccc(F)c2)o1 | . | i | 72.5%* | i
Cc1ccc(NC(=O)NCCN2CCCCC2)cc1C | 0.73 | i | . | .
Cc1cc(=O)[nH]c2ccccc12 | . | i | . | .
Cc1cc2cccc(C)c2nc1SCC(=O)NC1CCCCC1 | 12.6* | i | i | i | CHO-K1 Tl ctr=-1.8;KCNQ1 sel pot=-7.1;KCNQ2 pot confirm=0.3*;Kir2-1 sel=-27.2;KCNQ2 W236L pot=i
COc1ccc(S(=O)(=O)N(CC(=O)N2CCCCCC2)c2ccccc2OC)cc1 | 1.07 | i | . | .
Cc1ccc(OC(=O)c2ccc([N+](=O)[O-])cc2Cl)cn1 | . | i | . | .
CC(C)(C)c1ccc2c(c1)OC(C(=O)N/N=C/c1ccc([N+](=O)[O-])o1)CO2 (stereo not given) | 0.76 | i | . | .
CC(Sc1ccc(Cl)cc1)C(=O)NCc1ccc2c(c1)OCO2 (stereo not given) | 7.66* | i | i | i | CHO-K1 Tl ctr=81.4*;KCNQ1 sel pot=13.9*;KCNQ2 pot confirm=3.7*;Kir2-1 sel=-64.2;KCNQ2 W236L pot=i
CCc1ccc(NC(=O)[C@H](Cc2c[nH]c3ccccc23)NC(=O)[C@@H]2Cc3ccccc3CN2)cc1 | . | i | . | .
COc1ccc(NC(=O)C(=O)NCCC2CCCCN2S(=O)(=O)c2ccc(F)cc2)cc1 (stereo not given) | . | i | . | .
